The text below walks through data of PubChem BioAssay (Tox21).

A number with no mark means an inactive call. Results filed as inconclusive are left out. Calls of active or inactive are those of the source. Unless noted, calls follow the shape of the dose curve; as a rule, active = well fitted curve in the direction sought with a large enough effect in the repeat runs; inconclusive = weak or mixed curves; inactive = no such curve, though single readings can be large; an effect the other way counts as inactive or inconclusive.

A short description of assay [1]: qHTS assay to identify small molecule agonists of the estrogen receptor alpha (ER-alpha) signaling pathway in the presence of an antagonist - cell viability counter screen (AID 1259386).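 Also: series mostly up to about 92 µM; cells exposed to compounds for 22 h at 37 °C before the viability read; nearly all actives have a fitted effect of over 30% in size.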 A digest of the protocol:
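In this counter screen, compound effects on VM7Luc4E2 viability were tested in the presence of the antagonist ICI-182,780 at 10.0nM final. Compounds were dosed at 15 concentrations, exposure lasted 22hr, and the CellTiter-Fluor signal was read.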
For orientation: Quantitative high-throughput screening tests each substance at several concentrations.

The target of assay [2] is Progesterone receptor (Homo sapiens) (UniProt P06401). Description: qHTS assay to identify small molecule agonists of the progesterone receptor (PR) signaling pathway (AID 1346784; calls by dose curve; also: nearly all actives have a fitted effect of over 30% in size). A digest of the protocol:
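Beta-lactamase reporter read-out: after 16 hr compound treatment at 37C and a further 2 hr at room temperature with LiveBLAzer B/G FRET substrate, fluorescence was measured in PR-UAS-bla HEK 293T cells grown in 2% charcoal-stripped serum.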

Assay [3] shares this target. Description: qHTS assay to identify small molecule antagonists of the progesterone receptor (PR) signaling pathway (AID 1346795; active = well fitted inhibition curve with a large enough effect in the signal ratio in the repeat runs, not every such curve was filed as active; the % refers to the signal ratio; also: potency is read from the fitted curve at half-maximal effect). A digest of the protocol:
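Read-out is fluorescence from the LiveBLAzer B/G FRET substrate, cleaved by a UAS-controlled beta-lactamase in PR-UAS-bla HEK293T cells after 16 hr exposure to compound plus 1 nM promegestone (final), followed by 2 hr at room temperature.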

The nature of assay [4]: qHTS assay to identify small molecule antagonists of the progesterone receptor (PR) signaling pathway - cell viability counter screen (AID 1346798).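 Also: HEK293T PR-UAS-bla cells stimulated with the agonist R5020; series mostly up to about 92 µM; nearly all actives have a fitted effect of over 50% in size.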 A digest of the protocol:
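HEK293T PR-UAS-bla, 2% charcoal-stripped FBS; 4 hr pre-plate; cpd + R5020, 16 h 37C; LiveBLAzer read first; then CellTiter-Glo 30 min RT, luminescence.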

Assay [5] in a line: qHTS assay to identify small molecule antagonists of the TGF-beta/Smad signaling pathway - cell viability counter screen (AID 1346824). Also: nearly all actives have a fitted effect of over 50% in size. The method in brief: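 Cytotoxicity counter-screen run in the same wells as the beta-lactamase Smad reporter read: CellTiter-Glo luminescence after 30 min at room temperature. HEK 293T SBE-bla cells had 5 hr compound exposure at 37 C with TGF-beta1 (0.25 ng/mL stock).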

A short description of assay [6]: qHTS assay to identify small molecule agonists of the TGF-beta/Smad signaling pathway - cell viability counter screen (AID 1346829). Also: top concentration of the series differs between compounds; nearly all actives have a fitted effect of over 45% in size. A digest of the protocol:
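Here the cytotoxicity of library compounds is measured in SBE-bla HEK 293T cells treated for 5 hr, using CellTiter-Glo added to wells already read for the beta-lactamase reporter.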

Assay [7] deals with Thyrotropin-releasing hormone receptor (Homo sapiens) (UniProt P34981). The experiment in a line: qHTS assay to identify small molecule antagonists of the thyrotropin-releasing hormone receptor (TRHR) signaling pathway (AID 1346877; active = well fitted inhibition curve with a large enough effect in the repeat runs, not every such curve was filed as active; also: series mostly up to about 51 µM). A digest of the protocol:
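Kinetic fluorescence (3 min, 1 s resolution) following stimulation with TRH at 1 nM final; HEK293 cells bearing human TRHR; 5 min compound preincubation at RT; concentration-response over 15 points, triplicates.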

The target is the same in assay [8]. Description: qHTS assay to identify small molecule agonists of the thyrotropin-releasing hormone receptor (TRHR) signaling pathway (AID 1346891; calls by dose curve; also: series mostly up to about 58 µM). A digest of the protocol:
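Intracellular calcium rise, read as fluorescence every second for 3 min, served as the agonist signal in dye-loaded HEK293 cells expressing TRHR; each compound ran at 15 concentrations in triplicate.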

Assay [9] in a line: Caspase-3/7 induction in HepG2 cells by small molecules, qHTS assay (AID 1346978). Also: nearly all actives have a fitted effect of over 15% in size. A digest of the protocol: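 Caspase-3/7 induction was measured by Caspase-Glo 3/7 luminescence (30 min, room temperature) after a 17 hr compound exposure of wild-type HepG2 cells seeded at 2,000 per well and pre-incubated 5 hr.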
Assay [10] can be described thus: Caspase-3/7 induction in CHO-K1 cells by small molecules, qHTS assay (AID 1346980). Also: nearly all actives have a fitted effect of over 15% in size. A digest of the protocol:
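Luminescent Caspase-Glo 3/7 read (30min, room temperature) quantified apoptosis induction. Cells were wild-type CHO-K1, treated with compound for 17hr at 37 C and 5% CO2.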

Assay [11] deals with Nuclear receptor subfamily 1 group I member 2 (Homo sapiens) (UniProt O75469). The experiment in a line: Human pregnane X receptor (PXR) small molecule agonists, qHTS assay (AID 1346982). Also: nearly all actives have a fitted effect of over 35% in size. Also: potency is read from the fitted curve at half-maximal effect. A digest of the protocol:
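Reporter HepG2 cells expressing PXR-Luc are cultured in charcoal-stripped FBS (5%), treated with compounds for 24 hr at 37 C, and assayed by ONE-Glo luminescence after 30 min at room temperature.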

Assay [12] concerns the target Cytochrome P450 2D6 (Homo sapiens) (UniProt P10635). The experiment in a line: Cytochrome P450 Family 2 Subfamily D Member 6 (CYP2D6) small molecule antagonists: luciferase reporter qHTS assay (AID 1671196). Also: nearly all actives have a fitted effect of over 50% in size. Also: potency is read from the fitted curve at half-maximal effect. The method in brief:
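Test chemicals meet CYP2D6 plus proluciferin substrate (10 min, RT); NADPH regenerating solution then drives turnover for 1 h. Detection reagent halts the reaction; luminescence measured after 20 min.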
(A reporter such as luciferase makes a cellular process visible.)

The nature of assay [13]: qHTS assay to identify small molecule agonists of the progesterone receptor (PR) signaling pathway - cell viability counter screen (AID 1346799; calls by dose curve; also: nearly all actives have a fitted effect of over 45% in size). A digest of the protocol:
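Luminescence from CellTiter-Glo, added after the beta-lactamase FRET read in the same wells, gave cytotoxicity in PR-UAS-bla HEK293T cells treated with compounds for 16 hr at 37C.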

A short description of assay [14]: qHTS assay to identify small molecule agonists of the TGF-beta/Smad signaling pathway (AID 1346859; active = well fitted activation curve with a large enough effect in the signal ratio in the repeat runs, not every such curve was filed as active; the % refers to the signal ratio; also: series mostly up to about 77 µM). The method in brief:
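SBE-bla HEK 293T, 4,000 cells/well, plated o/n; cpd in DMSO, 5 hr, 37 C/5% CO2; B/G FRET substrate 2 hr RT; ex 405, em 460/530 nm.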

Assay [15] is described as follows: Human pregnane X receptor (PXR) small molecule agonists, qHTS cell viability counter screen (AID 1346977). Also: nearly all actives have a fitted effect of over 50% in size. A digest of the protocol:
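PXR-Luc HepG2, 2,000 cells/well, 5% charcoal-stripped FBS; 5hr settle; cpd 24hr, 37C/5% CO2; CellTiter-Fluor at 23hr, read 1hr later (fluorescence).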

The nature of assay [16]: Caspase-3/7 induction in HepG2 cells by small molecules, qHTS cell viability counter screen (AID 1346981). Also: series mostly up to about 92 µM; nearly all actives have a fitted effect of over 30% in size. A digest of the protocol:
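In this quantitative HTS counter screen, compounds delivered in DMSO were left on unmodified HepG2 cells for 16 hr at 37 C. Viability was then determined fluorometrically with CellTiter-Fluor, in parallel with caspase-3/7 induction in the same wells.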

The target in assay [17] is Nuclear receptor subfamily 1 group I member 2 (Homo sapiens) (UniProt O75469). Description: Human pregnane X receptor (PXR) activation by small molecules, qHTS assay (AID 1346985). Also: nearly all actives have a fitted effect of over 40% in size. Also: potency is read from the fitted curve at half-maximal effect. A digest of the protocol: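 DPX-2 cells (HepG2 co-transfected with a PXR response element and a CYP3A4-promoter luciferase construct) were seeded at 2,000 per well, rested 5 hr at 37C, then exposed to DMSO-dissolved compounds for 24 hr. Activation was read as luciferase luminescence.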

The target of assay [18] is Nuclear receptor subfamily 1 group I member 2 (Rattus norvegicus) (UniProt Q9R1A7). Description: Rat pregnane X receptor (rPXR) activation by small molecules, qHTS assay (AID 1346983). Also: nearly all actives have a fitted effect of over 20% in size. The conditions noted are these: rPXR luciferase reporter cells, One-Glo luminescence, 24 h; max activation: stronger effect = higher value. A digest of the protocol:
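Luminescent readout (One-Glo luciferase, 30 min room temperature) followed 24 hr compound treatment at 37 C of rPXR cells plated 2,000 per well and preincubated 5hr; qHTS format with compounds delivered in DMSO.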

In assay [19] the target is Nuclear receptor subfamily 1 group I member 2 (Homo sapiens) (UniProt O75469). Description: CYP3A4 induction through human pregnane X receptor (PXR) by small molecules, qHTS assay (AID 1346984). Also: nearly all actives have a fitted effect of over 40% in size. The method in brief:
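Induction measured in HepG2-based DPX-2 cells co-expressing human PXR and a CYP3A4 promoter-driven luciferase. After a 24-hour compound exposure, cells received CYP3A4 luciferin substrate at 3uM final for 3 hours, and light output was then recorded.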

Assay [20] can be described thus: Caspase-3/7 induction in CHO-K1 cells by small molecules, qHTS cell viability counter screen (AID 1346979). Also: nearly all actives have a fitted effect of over 35% in size. A digest of the protocol:
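Cells (CHO-K1, wild type) are plated at 1,500 per well and incubated 5hr. Test compounds in DMSO are then pinned in, followed by 16hr at 37C and 5% CO2. Viability is read by CellTiter-Fluor fluorescence after 1hr.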
% is scaled to controls: 0 for no effect and ±100 for the full control effect.

Sequence of Thyrotropin-releasing hormone receptor (Homo sapiens) (P34981 whole entry, looked up): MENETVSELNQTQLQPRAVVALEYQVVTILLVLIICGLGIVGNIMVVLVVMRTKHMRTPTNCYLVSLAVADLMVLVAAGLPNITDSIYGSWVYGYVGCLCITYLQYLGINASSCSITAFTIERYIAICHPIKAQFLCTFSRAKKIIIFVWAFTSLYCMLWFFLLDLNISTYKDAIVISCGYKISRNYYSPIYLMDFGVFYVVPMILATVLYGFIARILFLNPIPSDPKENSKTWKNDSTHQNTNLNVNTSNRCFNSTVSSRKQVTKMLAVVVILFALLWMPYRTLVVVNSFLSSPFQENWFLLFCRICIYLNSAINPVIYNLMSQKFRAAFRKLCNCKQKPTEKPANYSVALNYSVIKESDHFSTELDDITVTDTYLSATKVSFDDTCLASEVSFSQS
Sequence of Progesterone receptor (Homo sapiens) (P06401 whole entry, looked up): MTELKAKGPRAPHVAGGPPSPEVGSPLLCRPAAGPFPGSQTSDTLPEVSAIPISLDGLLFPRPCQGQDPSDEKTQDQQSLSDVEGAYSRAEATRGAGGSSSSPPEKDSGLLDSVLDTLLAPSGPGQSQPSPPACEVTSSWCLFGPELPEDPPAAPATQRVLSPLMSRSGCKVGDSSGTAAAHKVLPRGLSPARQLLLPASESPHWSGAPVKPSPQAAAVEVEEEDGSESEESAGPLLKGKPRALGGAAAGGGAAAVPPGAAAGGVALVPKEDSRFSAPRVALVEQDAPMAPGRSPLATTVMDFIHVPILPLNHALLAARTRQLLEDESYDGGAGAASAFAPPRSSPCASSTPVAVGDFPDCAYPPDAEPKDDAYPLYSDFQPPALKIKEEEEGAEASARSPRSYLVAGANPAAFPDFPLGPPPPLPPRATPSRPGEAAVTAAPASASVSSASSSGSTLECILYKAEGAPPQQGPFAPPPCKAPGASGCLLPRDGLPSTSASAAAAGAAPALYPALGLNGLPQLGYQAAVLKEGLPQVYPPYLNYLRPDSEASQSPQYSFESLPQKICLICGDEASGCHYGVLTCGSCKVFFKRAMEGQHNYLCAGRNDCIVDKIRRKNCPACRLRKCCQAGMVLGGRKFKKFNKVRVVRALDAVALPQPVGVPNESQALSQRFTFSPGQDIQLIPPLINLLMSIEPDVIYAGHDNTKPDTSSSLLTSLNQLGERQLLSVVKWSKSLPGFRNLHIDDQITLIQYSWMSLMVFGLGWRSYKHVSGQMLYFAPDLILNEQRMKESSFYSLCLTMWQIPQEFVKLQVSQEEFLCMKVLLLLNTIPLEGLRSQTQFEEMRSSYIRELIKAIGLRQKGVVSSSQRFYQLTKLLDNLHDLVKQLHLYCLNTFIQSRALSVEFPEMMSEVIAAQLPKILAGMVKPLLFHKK
Sequence of Nuclear receptor subfamily 1 group I member 2 (Homo sapiens) (O75469 whole entry, looked up): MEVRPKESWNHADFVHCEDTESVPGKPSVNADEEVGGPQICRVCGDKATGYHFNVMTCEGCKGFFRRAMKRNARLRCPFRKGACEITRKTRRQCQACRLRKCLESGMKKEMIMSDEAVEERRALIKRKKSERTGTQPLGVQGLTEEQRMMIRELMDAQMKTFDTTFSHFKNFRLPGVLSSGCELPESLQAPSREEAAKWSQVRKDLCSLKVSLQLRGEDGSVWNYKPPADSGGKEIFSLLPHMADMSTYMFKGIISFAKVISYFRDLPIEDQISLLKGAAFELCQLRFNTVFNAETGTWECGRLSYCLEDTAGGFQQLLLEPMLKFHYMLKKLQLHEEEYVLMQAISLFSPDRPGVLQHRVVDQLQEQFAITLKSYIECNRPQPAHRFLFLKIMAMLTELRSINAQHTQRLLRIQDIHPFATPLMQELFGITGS
Sequence of Cytochrome P450 2D6 (Homo sapiens) (P10635 whole entry, looked up): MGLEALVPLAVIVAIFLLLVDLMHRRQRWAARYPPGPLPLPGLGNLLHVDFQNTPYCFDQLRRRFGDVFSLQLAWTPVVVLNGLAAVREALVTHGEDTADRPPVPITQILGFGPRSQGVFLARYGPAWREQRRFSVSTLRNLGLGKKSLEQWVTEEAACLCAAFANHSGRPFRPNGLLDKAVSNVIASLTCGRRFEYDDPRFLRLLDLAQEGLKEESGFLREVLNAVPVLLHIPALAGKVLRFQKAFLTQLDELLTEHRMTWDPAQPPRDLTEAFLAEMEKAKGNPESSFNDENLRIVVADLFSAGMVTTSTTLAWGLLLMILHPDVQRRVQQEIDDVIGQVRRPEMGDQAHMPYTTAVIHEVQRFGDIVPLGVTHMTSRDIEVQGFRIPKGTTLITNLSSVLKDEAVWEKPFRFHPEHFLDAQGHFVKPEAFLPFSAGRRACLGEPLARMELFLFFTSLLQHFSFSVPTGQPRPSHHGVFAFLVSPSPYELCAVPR
Sequence of Nuclear receptor subfamily 1 group I member 2 (Rattus norvegicus) (Q9R1A7 whole entry, looked up): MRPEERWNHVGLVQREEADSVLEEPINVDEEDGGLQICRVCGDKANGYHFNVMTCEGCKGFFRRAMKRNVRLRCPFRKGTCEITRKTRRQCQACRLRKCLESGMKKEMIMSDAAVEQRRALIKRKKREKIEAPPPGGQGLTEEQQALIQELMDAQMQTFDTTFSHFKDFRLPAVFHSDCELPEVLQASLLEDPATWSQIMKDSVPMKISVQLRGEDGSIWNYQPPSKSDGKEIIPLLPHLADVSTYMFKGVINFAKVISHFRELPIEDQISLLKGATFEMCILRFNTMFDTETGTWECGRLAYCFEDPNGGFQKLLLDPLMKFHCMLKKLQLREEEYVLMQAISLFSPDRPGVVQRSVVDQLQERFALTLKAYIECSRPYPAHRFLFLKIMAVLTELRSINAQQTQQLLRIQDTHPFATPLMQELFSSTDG

`CCc1c(C(=O)NN2CCCCC2)nn(-c2ccc(Cl)cc2Cl)c1-c1ccc(Br)cc1`: the Potency result in assay [1], in assay [2], in assay [4], in assay [5], in assay [8] and in [9] was “inactive” in each case. Also, the Potency entry in assay [10] and in assay [12] was “inactive” throughout. Further, the results for the Potency in assay [3] and in assay [11] were 3.44 µM (active) and 48.6 µM (active), respectively. The result in assay [6] and in [7] was inactive.

In the case of `COc1cccc(N(C)C(=S)Oc2ccc3c(c2)CCCC3)n1`, the Potency entry in assay [1], in [2], in [4], in assay [13], in [5] and in assay [14] was “inactive” in each case. Moreover, the Potency entry in assay [8], in assay [15], in assay [10], in assay [16] and in assay [12] was “inactive” each time. For the same compound, the Potency was 18.8 µM (active) in assay [3] and 1.26 µM (active) in assay [17]. Moreover, the compound was called inactive in assay [7].

`CC(=O)c1ccc2c(c1)N(CCCN(C)C)c1ccccc1S2`: the Potency entry in assay [1], in [2], in assay [3], in assay [13], in [5] and in [14] was “inactive” each time. For the same compound, the Potency result in assay [8], in assay [9], in assay [10], in [11], in [19] and in [17] was “inactive” throughout. Further, the call in assay [6] and in assay [7] was inactive. For the same compound, the max activation in assay [18] is -2.15%. Also, the Potency in [12] was 1.95 µM (active).

Take `c1cc(CCCc2ccncc2)ccn1`: the Potency result in assay [1], in [2], in assay [4], in assay [5], in assay [14] and in assay [8] was “inactive” throughout. Besides, the Potency result in assay [15], in assay [9], in [10] and in assay [16] was “inactive” throughout. Moreover, the Potency in [3] is 54.5 µM (active); in [11], 61.1 µM (active); in assay [12], 1.78 µM (active). In addition, the compound was called inactive in [7].

In the case of `CCOCC(O)COc1ccc(NC(=O)CC[S+](C)C)cc1` (stereo not given), the Potency entry in [1], in assay [2], in [3], in [4], in assay [13] and in assay [5] was “inactive” in each case. The Potency result in assay [14], in [8], in assay [10], in assay [16], in assay [11] and in [19] was “inactive” throughout. The Potency entry in assay [17] is “inactive”. Further, the result in assay [6] and in assay [7] was inactive. Also, the max activation in [18] was -0.952%.

As for `Cc1cccc(Nc2ccccc2)c1`, the Potency entry in [1], in assay [2], in assay [3], in assay [4], in assay [5] and in assay [14] was “inactive” throughout. Also, the Potency entry in assay [15], in assay [10] and in assay [16] was “inactive” each time. In assay [6], the compound was classed as inactive.

On to `C[N+]1(CC2COC(c3ccccc3)(C3CCCCC3)O2)CCCCC1` (stereo not given), for which the Potency result in [1], in assay [2], in assay [3], in assay [4], in [13] and in assay [5] was “inactive” throughout. Moreover, the Potency entry in assay [14], in [15], in [9], in assay [20], in assay [10] and in [16] was “inactive” throughout. Also, the Potency entry in [11], in [19] and in assay [17] was “inactive” in each case. For the same compound, in assay [6], the compound was called inactive. Also, the max activation in assay [18] is -1.36%. For the same compound, the Potency in [12] is 0.977 µM (active).

In the case of `O=C1OC(=O)C2C3C=CC(C3)C12` (stereo not given), the Potency result in [1], in assay [2], in assay [3], in assay [4], in assay [5] and in assay [14] was “inactive” each time. In addition, the Potency result in assay [8], in [15], in assay [9], in assay [10], in [16] and in [11] was “inactive” in each case. For the same compound, the Potency result in [12] was “inactive”. In addition, the call in assay [6] and in assay [7] was inactive.
